Source: PubChem BioAssay
The source made the active and inactive calls. Unless noted, the rule behind the calls is not given here.

Tests used:
[1] = test system: XIP peptide (Xip251-270) binding; assay: small-molecule binders of XIP peptide, primary screen, biochemical, small-molecule microarray, fluorescence 635/667 nm, 0.1 µg/mL protein (AID 1182); details: fluorescent protein binding, 635 nm, higher = more signal, called active from +8 up or from −8 down
[2] = test system: XIP peptide (Xip251-270); assay: small-molecule binders of XIP peptide, primary screen, biochemical, small-molecule microarray, fluorescence 635/667 nm, 0.5 µg/mL protein (AID 1183); details: small-molecule microarray binding, fluorescence 635 nm; higher = more signal
[3] = Plasmodium falciparum growth inhibition, primary screen, strain 3D7, DAPI fluorescence, 100 nL (AID 1184);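 note: parasites grown inside human red blood cells in medium with human serum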; details: P. falciparum 3D7 growth, 3 d, higher = more signal
[4] = target: Homeobox protein Hox-A13 (Mus musculus) (UniProt Q62424); assay: inhibitors of HoxA13-DNA binding, primary screen, biochemical, fluorescence polarization, labeled oligonucleotide (AID 1185); details: 15 min, higher = more signal, called active from +8 up or from −8 down
[5] = inhibitors of hydroxyurea-induced Chk1 phosphorylation, primary screen, imaging, HeLa, phospho-Chk1 antibody, percent positive cells (AID 1186); details: hydroxyurea-induced phospho-Chk1 immunofluorescence imaging, higher = more signal
[6] = inhibitors of hydroxyurea-induced Chk1 phosphorylation, primary screen, imaging, HeLa, phospho-Chk1 nuclear intensity (AID 1187); details: hydroxyurea-induced phospho-Chk1 immunofluorescence imaging, higher = more signal

Chain of Homeobox protein Hox-A13 (Mus musculus) (Q62424 whole entry, looked up): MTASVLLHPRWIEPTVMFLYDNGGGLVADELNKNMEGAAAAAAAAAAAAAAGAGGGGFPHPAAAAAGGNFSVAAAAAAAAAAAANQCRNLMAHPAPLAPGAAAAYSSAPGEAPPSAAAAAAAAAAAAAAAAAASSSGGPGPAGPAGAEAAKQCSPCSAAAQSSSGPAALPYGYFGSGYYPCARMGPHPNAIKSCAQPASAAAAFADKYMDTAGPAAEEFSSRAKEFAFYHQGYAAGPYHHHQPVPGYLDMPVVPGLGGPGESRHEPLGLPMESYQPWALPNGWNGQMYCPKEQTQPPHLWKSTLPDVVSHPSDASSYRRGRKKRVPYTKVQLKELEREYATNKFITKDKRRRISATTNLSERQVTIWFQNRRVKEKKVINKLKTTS

Row | SMILES | composite z-score [1] | composite z-score [2] | z-score [3] | z-score [4] | z-score [5] | z-score [6]
1 | CN(C)CCCC[C@@H]1NC(=O)[C@@H]2C[C@H](C(=O)NCCCCCCN)[C@H](c3ccc(O)cc3)N2C1=O | 0.674 (inactive) | 0.0252 | 0.0094 | -2.65 (inactive) | 0.136 (inactive) | -0.366 (inactive)
2 | CCCCN1CC=CC23O[C@@H]4C=CCCOC(=O)C4[C@H]2C(=O)N(CCCO)[C@@H]3C1=O (stereo not given in full) | -0.687 (inactive) | -0.624 | -1.74 | -3.72 (inactive) | -0.0781 (inactive) | -0.559 (inactive)
3 | O=C1OCCC=C[C@H]2OC34C=CCN(CCN5CCOCC5)C(=O)[C@H]3N(CCO)C(=O)[C@@H]4C12 (stereo not given in full) | 0.134 (inactive) | 0.0053 | 0.0863 | -5.81 (inactive) | -0.492 (inactive) | -0.757 (inactive)
4 | Cc1ccc(N2C(=O)c3ccccc3[C@](C)(C(=O)NCCN3CCOCC3)[C@@H]2c2ccc(CO)cc2)nc1 | -0.772 (inactive) | 0.471 | -0.855 | -1.9 (inactive) | -0.217 (inactive) | -0.163 (inactive)
5 | COc1ccc([Si](C)(C)[C@@H]2[C@@H](CCO)O[C@]3(C(=O)N(Cc4cccc(N5CCCCC5=O)c4)c4ccccc43)[C@H]2C)cc1 | 0.278 (inactive) | 0.648 | -2.82 | -5.08 (inactive) | -0.405 (inactive) | -0.474 (inactive)
6 | COCCCNC(=O)[C@@]1(Sc2ccc(C)cc2)CC(=O)N(Cc2ccccc2)[C@@H]1c1ccc(CO)cc1 | -0.496 (inactive) | 0.841 | -0.471 | -2.81 (inactive) | -0.24 (inactive) | -0.283 (inactive)
7 | COCCn1c(C(=O)N(C)C)cc2c1C[C@H]1CN(C(=O)c3ccccc3)[C@@](Cc3ccc(F)cc3)(C(=O)OC)[C@@H]21 | 0.112 (inactive) | 0.0743 | -0.292 | -4.93 (inactive) | 0.562 (inactive) | 0.478 (inactive)
8 | COC(=O)[C@@]1(Cc2ccc(F)cc2)[C@H]2c3cc(C(=O)N4CCCC4)n(Cc4ccc(Cl)c(C(F)(F)F)c4)c3C[C@H]2CN1C(=O)c1ccccc1 | 0.15 (inactive) | 0.625 | -1.45 | -2.22 (inactive) | 0.612 (inactive) | -0.126 (inactive)
9 | CCCNC(=O)[C@@]1(C)c2ccccc2C(=O)N(C(C)C)[C@H]1c1ccc(CO)cc1 | -0.358 (inactive) | -0.395 | -1.46 | -3.3 (inactive) | -0.017 (inactive) | -0.211 (inactive)
10 | CC(=O)NCCCC[C@@H]1NC(=O)[C@@H]2C[C@H](C(=O)NCCCCCC[N+](C)(C)C)[C@H](c3cccc(OCCO)c3)N2C1=O | 1.52 (inactive) | 0.345 | 0.129 | -4.94 (inactive) | -0.502 (inactive) | -0.0493 (inactive)
11 | COC(=O)[C@@]1(Cc2ccc(F)cc2)[C@H]2c3cc(C(=O)N4CCCC4)n(CCc4ccc(OC)c(Br)c4)c3C[C@H]2CN1C(=O)c1ccccc1 | -0.0505 (inactive) | 0.557 | -1.58 | -2.27 (inactive) | -1.03 (inactive) | -0.872 (inactive)
12 | COc1ccccc1CN1C(=O)c2ccccc2[C@](Cc2ccccc2I)(C(=O)NC2CC2)[C@@H]1c1ccc(CO)cc1 | -0.259 (inactive) | 0.823 | -2.22 | -4.79 (inactive) | -0.145 (inactive) | 0.548 (inactive)
13 | COc1ccccc1CN1C(=O)c2ccccc2[C@](Cc2ccccc2I)(C(=O)NCc2ccccc2)[C@@H]1c1ccc(CO)cc1 | -0.501 (inactive) | 0.801 | -0.818 | -2.8 (inactive) | 0.234 (inactive) | 0.365 (inactive)
14 | CO[C@H]1O[C@H](CO)[C@@H](OC(=O)Nc2cccc(F)c2)[C@H](OC(=O)Nc2ccccc2-c2ccccc2)[C@@H]1OC(=O)Nc1ccccc1-c1ccccc1 | 1.37 (inactive) | 0.805 | -2.53 | -1.83 (inactive) | -0.164 (inactive) | 0.217 (inactive)
15 | CCOC(=O)C[C@H]1[C@H](OC(=O)c2cc3ccccc3oc2=O)[C@@H](NC(=O)c2ccc3ccccc3c2)c2cc(OCCCO)ccc2N1C(=O)c1ccccc1 | 0.126 (inactive) | 0.218 | -2.17 | 0.287 (inactive) | 0.371 (inactive) | 0.632 (inactive)
16 | O=C1OCC=C[C@H]2OC34C=CCN(c5ccc6ccccc6c5)C(=O)[C@H]3N(CCO)C(=O)[C@@H]4[C@@H]12 (stereo not given in full) | 0.594 (inactive) | 0.605 | 0.666 | -5.78 (inactive) | 0.0775 (inactive) | 0.219 (inactive)
17 | CN1C(=O)C2C=CC(C(O)c3ccccc3)N(NC(=O)OC(C)(C)C)C2C1=O (stereo not given) | 0.4 (inactive) | 0.886 | -0.305 | -0.867 (inactive) | 0.253 (inactive) | -0.0164 (inactive)
18 | CCOC(=O)N1C(c2ccc(OCCCO)cc2)=NC(C(=O)OC)N1C(=O)OCC (stereo not given) | 1.43 (inactive) | 0.735 | -1.28 | -4.45 (inactive) | -0.231 (inactive) | -0.116 (inactive)
19 | C=CCN1C(=O)[C@]2(COC(c3ccc(OCCCO)cc3)=N2)Cc2ccccc21 | 2.53 (inactive) | 0.797 | -2.19 | -4.31 (inactive) | -0.455 (inactive) | -0.398 (inactive)
20 | CCCC[C@@H]1C[C@H]1[C@@H](NC(=O)c1ccccc1)c1ccccc1 | -0.33 (inactive) | -0.302 | 0.328 | -1.46 (inactive) | 0.072 (inactive) | -0.0583 (inactive)
21 | [N-]=[N+]=NCc1ccccc1[C@@H]1OC(c2ccc(OCCCO)cc2)=N[C@]1(Cc1ccccc1)C(=O)O | 0.078 (inactive) | 0.859 | 0.615 | -4.89 (inactive) | 0.412 (inactive) | 0.595 (inactive)
22 | O=C1OCC=C[C@H]2OC34C=CCN(CCN5CCOCC5)C(=O)[C@H]3N(CCCCCCO)C(=O)[C@@H]4[C@@H]12 (stereo not given in full) | 0.304 (inactive) | -0.291 | -0.448 | -7.09 (inactive) | -1.52 (inactive) | -1.21 (inactive)
23 | Cc1ccccc1/C=C/C=O | 0.958 (inactive) | 0.532 | -0.198 | -0.848 (inactive) | 0.133 (inactive) | 0.0525 (inactive)
24 | C=CCC(OC(C)=O)[C@@H]1[C@@H](N(Cc2cc3ccccc3o2)C(=O)c2ccc(C)cc2)c2cc(OCCCO)ccc2N1C(=O)c1ccc(-c2ccccc2)cc1 (stereo not given in full) | -0.28 (inactive) | -0.294 | -2.58 | -0.468 (inactive) | -1.19 (inactive) | -1.05 (inactive)
25 | CC(C)C[C@@H]1NC(=O)[C@@H]2C[C@H](C(=O)NCCCCN(C)C)[C@H](c3ccc(O)cc3)N2C1=O | -0.0862 (inactive) | 0.937 | -0.06 | -1.49 (inactive) | 0.326 (inactive) | 0.219 (inactive)
